The record followed here is PubChem BioAssay (NCI).

The panel holds about 79,000 compounds, 15% with a hit somewhere; the sample as a whole holds those more often. A number with no mark means an inactive call. The source made the active and inactive calls. No stated cut-off is given here; in the data, active means growth inhibition above about 70%; inactive means the rest.

A short description of assay [1]: NCI Yeast Anticancer Drug Screen. Data for the rad50 strain (AID 155).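 Further: 0% = growth of vehicle-only cultures of the same strain.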 To be noted: S. cerevisiae rad50 strain growth inhibition; at 50.0 µM; hits give high values. An outline of the steps: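 Cells are treated with compound, grown, and their growth is then scored against vehicle-only cultures of the same repair-deficient yeast strain.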
A short description of assay [2]: NCI Yeast Anticancer Drug Screen. Data for the mec2-1 strain (AID 157). The note with it: S. cerevisiae mec2-1 strain, at 50.0 µM, hits give high values. The method, boiled down: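 Test agents were screened against the mec2-1 yeast strain, with defined DNA repair or cell cycle alteration. Growth was scored as inhibition against vehicle-only controls.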
Assay [3] in a line: NCI Yeast Anticancer Drug Screen. Data for the sgs1 mgt1 strain (AID 161).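 Further: 0% = growth of cultures given vehicle only.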 To be noted: S. cerevisiae sgs1 mgt1 strain, at 50.0 µM, hits give high values. The method, boiled down: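 Inhibition of yeast growth, normalised to vehicle-treated controls, is reported for a strain bearing genetic alterations in DNA damage repair.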
Assay [4] can be described thus: NCI Yeast Anticancer Drug Screen. Data for the cln2 rad14 strain (AID 165).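 Further: 0% = growth equal to vehicle treated cultures.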 To be noted: S. cerevisiae cln2 rad14 strain, at 50.0 µM, hits give high values. The method, boiled down:
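Growth of compound-exposed yeast (cln2 rad14 genotype) measured and expressed as inhibition relative to vehicle.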

Assay [5] is described as follows: NCI Yeast Anticancer Drug Screen. Data for the bub3 strain (AID 167). The note with it: S. cerevisiae bub3 mutant strain, at 50.0 µM, hits give high values. An outline of the steps:
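Part of a panel of yeast mutants defective in DNA damage repair or cell cycle regulation. Each strain is grown with compound, and inhibition is calculated relative to solvent-treated cultures.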

A short description of assay [6]: NCI Yeast Anticancer Drug Screen. Data for the mlh1 rad18 strain (AID 175). To be noted: S. cerevisiae mlh1 rad18 strain growth inhibition; at 50.0 µM; hits give high values. An outline of the steps: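 In this whole-cell yeast screen, a strain with altered DNA damage repair is challenged with compound, and its growth is measured against matched vehicle-treated controls.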

In the case of `COc1ccc(OC)c(/C=C/C(=O)NC(CO)CSCSC)c1` (stereo unspecified), the growth inhibition in assay [1] was -0.35%; in assay [2], 4.75%; in assay [3] it was -3.9%; in assay [4], -10.8%; in assay [5], 21.5%; in assay [6], -24.4%.
With `CC(=O)NC1=NC(=O)/C(=C/c2ccc(/C=C3/C(=O)N=C(NC(C)=O)N3C)cc2)N1C`, the growth inhibition in assay [1] is -20.6%; in assay [2], 11%; in assay [3], 14.4%; in assay [4], 35.6%; in assay [5], -9.05%; in assay [6] it was -27.2%.
Turning to `O=C(O)c1ccccc1CC(C(=O)O)C(=O)O`, the growth inhibition in assay [1] was 14.8%; in assay [2] it was 4.05%; in assay [3], 3%; in assay [4], 7.95%; in assay [5], -0.6%; in assay [6] it was 6.15%.
For the molecule `[N-]=[N+]=N[Si](c1ccccc1)(c1ccccc1)c1ccccc1`, the growth inhibition in assay [1] was -17.1%; in assay [2], -11.4%; in assay [3], 2.35%; in assay [4], 7.6%; in assay [5] it was -7.7%; in assay [6], 7.25%.
As to `CCOC(=O)c1c(N)sc2c1C(C(=O)OCC)CCCC2` (stereo unspecified), the growth inhibition in assay [1] was -11.1%; in assay [2] it was 7.5%; in assay [3], 27.3%; in assay [4] it was -16.2%; in assay [5], 37.5%; in assay [6], 38.2%.
For `CC(=O)OC12C=CC(=O)N1c1ccccc1C(=O)O2` (stereo unspecified), the growth inhibition was 18.4% in assay [1]; 8.8% in assay [2]; 25% in assay [3]; 29.2% in assay [4]; 13.8% in assay [5]; 42.4% in assay [6].
In the case of `CC(=O)Nc1cccc2[nH]c(=O)c3ccccc3c12`, the growth inhibition in assay [1] was 3.4%; in assay [2], -6.4%; in assay [3] it was -5.8%; in assay [4], -19.3%; in assay [5] it was -16.9%; in assay [6], 4.55%.
`Cc1ccc(S(=O)(=O)OCCN2C(=O)CCC2=O)cc1`: the growth inhibition in assay [1] is 12.8%; in assay [2] it was 8.8%; in assay [3], 4.65%; in assay [4] it was 9.5%; in assay [5], -0.95%; in assay [6] it was 15.8%.
As for `O=C(O)c1c[nH]c2cc(OCc3ccc(Br)cc3)ccc2c1=O`, the growth inhibition in assay [1] was 13.8%; in assay [2] it was 0.65%; in assay [3] it was -1.85%; in assay [4], 6.9%; in assay [5], 2.5%; in assay [6] it was 9.45%.
Regarding `O=C(NNC(=S)S)c1ccncc1`, the growth inhibition in assay [1] was 7.5%; in assay [2] it was 2.4%; in assay [3], -1.2%; in assay [4], -8.95%; in assay [5], 11.7%; in assay [6] it was 21.9%.
In the case of `CCOC(=O)C(CCSC)(CCSC)C(=O)OCC`, the growth inhibition in assay [1] is -41.4%; in assay [2] it was -56.7%; in assay [3], -31.7%; in assay [4] it was 11.8%; in assay [5] it was 20.4%; in assay [6], -13.1%.
`CN(C)Cc1cn(C[Si](C)(C)C)c2ccccc12`: the growth inhibition in assay [1] was 18.6%; in assay [2], -3.25%; in assay [3], 7.7%; in assay [4] it was 0.35%; in assay [5], 3.75%; in assay [6], 13.2%.
With `Cc1cccc(/C=N/NC(=S)N2CCCCCC2)n1`, the growth inhibition in assay [1] is 89.3% (active); in assay [2], 93.2% (active); in assay [3], 92.1% (active); in assay [4], 92.8% (active); in assay [5], 92.2% (active); in assay [6], 89% (active).
As to `Cc1ccc(C(C)C)c(OCC2=NCCN2C)c1`, the growth inhibition in assay [1] is -7.15%; in assay [2], -3.15%; in assay [3], 3.35%; in assay [4], 0.4%; in assay [5], -16.1%; in assay [6], -10.2%.
As to `Nc1ncc2c(n1)CSCC2=O`, the growth inhibition in assay [1] is -9.4%; in assay [2], 27.7%; in assay [3] it was 14.1%; in assay [4], -2.7%; in assay [5], 16.9%; in assay [6], 12%.
In the case of `Cn1c2ccccc2c2c(-c3ccccc3)cc3c(c21)C(=O)C=CC3=O`, the growth inhibition in assay [1] was -15.3%; in assay [2], -10.6%; in assay [3], 3.8%; in assay [4], 16.2%; in assay [5] it was -25.9%; in assay [6], 7.95%.
As for `CC(C)C(C)(C)C(N)=O`, the growth inhibition was -4.5% in assay [1]; -0.95% in assay [2]; -9.1% in assay [3]; 13.9% in assay [4]; 19.6% in assay [5]; 0.95% in assay [6].
In the case of `C(#Cc1ccccc1)SC1=C(c2ccccc2)S/C(=C(\SC#Cc2ccccc2)c2ccccc2)S1`, the growth inhibition in assay [1] was 9.6%; in assay [2] it was 7.7%; in assay [3], -29.4%; in assay [4], 10.9%; in assay [5], -21.1%; in assay [6], -30.8%.
Turning to `CCOC(=O)/C(C#N)=C/c1cccc(Cl)c1`, the growth inhibition was 28.6% in assay [1]; 30% in assay [2]; 38.9% in assay [3]; 13.3% in assay [4]; 13.4% in assay [5]; 44% in assay [6].
Turning to `CCN(CC)CCNc1ccc2ncn3c4ccccc4c(=O)c1c23`, the growth inhibition is 19.9% in assay [1]; 8.85% in assay [2]; -16.1% in assay [3]; 33.1% in assay [4]; 29.1% in assay [5]; 42.9% in assay [6].
As to `COc1cc([C@H]2CC(=O)C[C@H](c3cc(OC)c(OC)c(OC)c3)C23C(=O)c2ccccc2C3=O)cc(OC)c1OC`, the growth inhibition in assay [1] was -3%; in assay [2] it was 11.9%; in assay [3] it was -8.7%; in assay [4], 29.5%; in assay [5], 0.45%; in assay [6] it was 7%.
